Experimental data: PubChem BioAssay AID624483 (NMMLSC, 2012)
Hit rate of the full screen: of about 360,000 compounds, about 11,000 (3.1%) were called active. Inconclusive results (about 2%) are left out. The sample as a whole holds a higher share of actives than the screen did. Unmarked numbers belong to inactive results. Cut-off read from the data, not from the text of the source: active = fluorescence intensity above about 16000; inconclusive = no clear call, values can overlap the other calls; inactive = below that.

Assay: counter-screen for toxin protease inhibitors: compound fluorescence, primary screen, artefact control for toxin protease inhibitor project, biochemical, multiplex microsphere, HTS (AID 624483)
Details: compound autofluorescence counterscreen, microsphere flow cytometry; hits give high values

First: OC[C@@H]1CN(C2CCCC2)C[C@H](n2cnc3c(NC4CCC4)ncnc32)O1
Second: CCn1c(SCC(=O)NCC2CCCO2)nc2cc(S(=O)(=O)N3CCCCC3)ccc21 (stereo not drawn)
The fluorescence intensity of the first is lower: 2860 for the first, 3450 for the second.

Compared with `Cn1c(=O)[nH]c(=O)c2c1nc(NCCCn1ccnc1)n2Cc1cccc(Br)c1`, `Cn1c(=O)c2c(nc(N/N=C/c3cccs3)n2Cc2ccc(Br)cc2)n(C)c1=O` is lower in fluorescence intensity: 4650 for the first, 2410 for the second.

Going from `COc1cccc(-n2c(=O)c3c(C)c(C(=O)N(C)C)sc3n(CC(=O)NCCc3ccc(OC)c(OC)c3)c2=O)c1` to `COc1cc(/C=C/C(=O)OCC(=O)NCCCc2ccccc2)ccc1O`, the fluorescence intensity rises from 4050 to 5380.

First: CCC/C(O)=C1\C(=O)CC(C)(C)CC1=Nc1ccccc1OC
Second: CCOC(=O)N(C)c1c(CC)nc2c(OCc3ccccc3C(=O)OC)cccn12
The fluorescence intensity of the first is lower: 2780 for the first, 3540 for the second.

First: Cc1cccc(N=C2NC(=O)CS2)c1C
Second: Cc1nnsc1C(=O)Nc1cccc(Cl)c1C
The fluorescence intensity of the first is higher: 7480 for the first, 4480 for the second.

First: Cc1nc(-c2ccccc2)cn2c1nc1ccccc12
Second: Cc1cc(C)n(-c2nc(C(F)(F)F)nc3ccccc23)n1
The fluorescence intensity of the first is lower: 2360 for the first, 3100 for the second.

Going from `CN(C)C(=O)c1cccc(-c2cnc3c(NC=O)cc(-c4ccc(C(=O)N5CCOCC5)cc4)cn23)c1` to `COCCNC(=O)c1ccc(Cn2c(SCC(=O)NCC3CCCO3)nc3ccc(Br)cc3c2=O)cc1` (stereo not drawn), the fluorescence intensity rises from 3080 to 5480.

Going from `CCOc1ccc(CCN2C(=O)C(=O)N([C@@H](CC(C)C)CN3CCC[C@H]3CN3C(=O)C(=O)NC[C@@H]3Cc3ccccc3)C[C@@H]2CC(C)C)cc1` to `O=C1NC[C@H](CCCCN2CCN(CCc3ccccc3)C(=O)C2=O)N(CC2CCCCC2)C1=O`, the fluorescence intensity rises from 4830 to 5200.

Going from `CCOc1ccc(-n2c(SCC(N)=O)nnc2-c2ccco2)cc1` to `Cn1c(SCC(=O)c2cccs2)nnc1-c1ccco1`, the fluorescence intensity rises from 3680 to 8030.

First: NC(=O)c1c(NC(=O)CSc2nnc(-c3ccco3)n2N)sc2c1CCCC2
Second: Nn1c(SCC(=O)Nc2nccs2)nnc1-c1ccco1
The fluorescence intensity of the first is lower: 2490 for the first, 6070 for the second.

First: O=C(Nc1ccc(Cl)c(C(F)(F)F)c1)C1Cc2c(-c3ccccc3Oc3ccccc3)ccnc2O1 (stereo not drawn)
Second: COc1ccc(NC(=O)CCCN2C(=O)C(c3ccccc3)Oc3cccnc32)cc1 (stereo not drawn)
The fluorescence intensity of the first is lower: 3930 for the first, 5260 for the second.

Compared with `OC(c1cc(Cl)cc(Cl)c1)c1ncc(-c2ccccc2C(F)(F)F)[nH]1` (stereo not drawn), `O=C(Nc1nnc(Cc2ccccc2)s1)c1cnccn1` is higher in fluorescence intensity: 2910 for the first, 3990 for the second.

Compared with `O=C(Nc1ccc(Cl)cc1)c1csc([C@@H]2O[C@H](CO)[C@H](O)[C@H](O)[C@H]2O)n1`, `CCNC(=O)c1cc2c(c(-c3cccc(-c4cncnc4)c3)n1)[C@H](CCO)N(C(C)=O)C2` is higher in fluorescence intensity: 3610 for the first, 6050 for the second.

First: CCn1c(SCC(=O)NCC2CCCO2)nc2ccccc21 (stereo not drawn)
Second: O=C(CSc1nc2ccccc2c(=O)n1Cc1ccc(F)cc1)NCC1CCCO1 (stereo not drawn)
The fluorescence intensity of the first is lower: 4090 for the first, 6760 for the second.

Going from `O=C(O)C1CCCN1S(=O)(=O)c1ccc2c(c1)CCC2` (stereo not drawn) to `CCC1CCCCN1S(=O)(=O)Cc1ccccc1Cl` (stereo not drawn), the fluorescence intensity falls from 7810 to 5020.

Going from `CC(C)(C)SCCSC1=CC(=O)CC(c2ccccc2)C1` (stereo not drawn) to `Cc1ccccc1S(=O)(=O)N1[C@@H](c2cccc(Cl)c2)C(C(=O)OC(C)(C)C)=CC[C@H]1c1ccc(Cl)cc1`, the fluorescence intensity rises from 3630 to 4430.

Compared with `CCCCNC(=O)C[C@@H]1C[C@@]2(C(=O)OCC)CCC=C2N(Cc2ccco2)C1=O`, `CC(C)(C)NC(=O)c1cc(NC(=O)c2ccco2)cc(NC(=O)c2ccco2)c1` is lower in fluorescence intensity: 6060 for the first, 3040 for the second.

Compared with `CC1(Cc2ccccc2C#N)C(=O)Nc2ccc(-c3ccc4[nH]ccc4c3)cc21` (stereo not drawn), `Cc1cc(C)n(-c2c(F)c(F)c(COC(=O)c3ccccc3)c(F)c2F)n1` is lower in fluorescence intensity: 3220 for the first, 3060 for the second.

First: C[C@H]1COc2cc(N3CCSCC3)ccc2S(=O)(=O)N1
Second: c1ccc(C[C@H]2CNCCN2CCC23CC4CC(CC(C4)C2)C3)cc1
The fluorescence intensity of the first is higher: 5560 for the first, 3210 for the second.

In the case of `COc1cc(NC(=O)c2cc(-c3ccc(F)cc3OC(C)C)n[nH]2)cc(OC)c1OC`, the fluorescence intensity is reported as 3570.

In the case of `CCOc1ccccc1N=C1NC(=O)CS1`, the fluorescence intensity is reported as 23300 (active).
With `CCOC(=O)CSc1nnc(-c2ccco2)n1C` the fluorescence intensity was 19700 (active).
With `CCc1cccc(C)c1NC(=O)CSc1nnc(-c2ccco2)n1N` the fluorescence intensity was 23800 (active).
For `CCCCn1c(SCC(=O)NCC2CCCO2)nc2ccc(N3CCOCC3)cc2c1=O` (stereo not drawn), the fluorescence intensity was 21100 (active).
In the case of `O=C(CCCn1c(SCC(=O)c2ccccc2)nc2ccccc2c1=O)NCC1CCCO1` (stereo not drawn), the fluorescence intensity is reported as 23800 (active).
In the case of `Cc1nnsc1S(=O)(=O)Cc1ccccc1Cl`, the fluorescence intensity is reported as 22200 (active).
For `CCCOn1c(-n2nc(C)cc2C)nc2ccccc2c1=O`, the fluorescence intensity was 23500 (active).
In the case of `CC12CCC(C(=O)N(CCC#N)CCC#N)(CC1=O)C2(C)C` (stereo not drawn), the fluorescence intensity is reported as 20400 (active).
For `O=C(Nc1cccc(NC(=O)c2ccco2)c1)c1cnccn1`, the fluorescence intensity was 23700 (active).
